An excerpt weighted towards active compounds, which were near 11% of everything screened.
WT yeast gro inh = growth inhibition of WT strain, primary screen, mitochondrial fusion inhibitor project, WT and mutant strains, chemical genetic | mitochondrial fusion phenotypic screen | inhibition, % at 10 µM | actives 2.1% (n = 190,000); in the data active = inhibition above about 58%; tested in S. cerevisiae
Autophagy HCS = autophagy modulators in MEF cells, primary screen, imaging, high-content, MEF GFP-LC3; MEF GFP-LC3 puncta imaging; test concentration mostly 10 µM; calls only at 10 µM (by protocol); actives 0.98% (n = 190,000);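 active = percentage of spot-positive cells more than 3 SD above its plate mean, without a fluorescence outlier flag or 80% toxicity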
Insulin prom up = insulin promoter activators in MIN6 cells, imaging, high-content screening, mouse beta cells; actives 0.3% (n = 190,000); z-score at 5 µM; MIN6 insulin promoter-GFP reporter; hits give high values;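 active = z-score above 3 at 5 µM with at least 500 cells counted in the well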
Lmaj promast = Leishmania major promastigote growth inhibition, primary screen. inhibition, % at 10 µM. actives 9% (n = 200,000). Leishmania major promastigotes, resazurin fluorescence viability; in the data active = inhibition above about 50%;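 also: promastigotes grown with compound for 44 hours at 28 °C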
Insulin prom inh = inhibitors of insulin promoter-driven GFP, primary screen, imaging, TRM-6 cells (human fetal islet line), eGFP reporter, cell count; reporter expression induced with tamoxifen; inhibition, % at 2 µM; actives 0.9% (n = 130,000); AID 1273, 2008;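 active = inhibition above the mean plus 3 SD, with well images judged a real hit on visual review, cut at about 60% in these data, passing the limit was not always enough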
A number is an active result; 0 = inactive; - = no result given; + = active, no number.

SMILES | WT yeast gro inh | Autophagy HCS | Insulin prom up | Lmaj promast | Insulin prom inh
O=C(/C=C/c1cn(CC(O)CN2CCCCCC2)c2ccccc12)c1cccs1 (stereo not drawn) | 0 | 0 | - | 100 | 0
Cc1ccc(-c2csc(NC(=O)CSc3nc4ccccc4c(=O)n3CCCN(C)C)n2)cc1 | 82.5 | + | 0 | 100.5 | -
Cc1cc(S(N)(=O)=O)c(N)c(S(N)(=O)=O)c1 | - | - | 0 | - | -
COc1ccc(NS(=O)(=O)c2cccc(N/C(=N\S(=O)(=O)c3ccccc3)c3ccc(F)cc3)c2)cc1 | 0 | 0 | 0 | 76 | 0
COc1cc(N)ccc1NC(=O)c1cccs1 | 0 | 0 | 0 | 72.9 | 0
CC1(C)OC2OC(C(=O)N/N=C/c3cc(Br)ccc3O)C3OC(C)(C)OC3C2O1 (stereo not drawn) | 0 | 0 | - | 0 | 0
CCOc1ccc(NC(=S)Nc2cccc3cnccc23)cc1 | 58 | 0 | 0 | 0 | 0
CCc1nnc(NS(=O)(=O)c2ccc(N=Cc3c(C)[nH]n(-c4ccc(C)c(C)c4)c3=O)cc2)s1 | 63 | 0 | 0 | 0 | 0
Cc1ccc(OCCN2C(=O)C(=O)c3cc(C)ccc32)cc1 | 0 | + | - | 0 | 0
COC(=O)/C(=C\c1ccc(O)cc1)c1nc2ccccc2[nH]1 | 0 | 0 | 0 | 0 | -
COc1ccc(C(=O)Nc2cccc(C(=O)NCc3ccco3)c2)cc1 | 0 | 0 | - | 0 | 67
OCC1CCCN(c2nc(CN3CCCCC3)nc3scc(-c4ccccc4)c23)C1 (stereo not drawn) | 0 | 0 | 0 | 0 | -
O=c1oc(Nc2cccc(F)c2)nc2ccccc12 | 78 | 0 | 0 | 0 | 0
c1ccc(CNc2nc(N3CCN(Cc4ccccc4)CC3)nc3ccccc23)cc1 | - | - | 0 | - | -
O=C(Cc1ccccc1)c1ccc2c(c1)OCCO2 | 0 | 0 | 0 | 0 | -
CCc1nnc(NC(=O)CCC(=O)NCCc2ccc(OC)c(OC)c2)s1 | 0 | 0 | 0 | 61 | 0
CC1CN(C(=O)c2cccs2)CCN1C(=O)c1cccs1 (stereo not drawn) | 0 | 0 | 0 | 0 | 0
CCOc1ccc(NC(=O)CN(C)Cc2cc(=O)n3c(-c4ccccc4)csc3n2)cc1OCC | 0 | 0 | 0 | 0 | -
Cc1cc(C)n(-c2ccc(C(=O)OCC(=O)Nc3ccc(S(=O)(=O)N4CCCCC4)cc3)cc2)n1 | 0 | 0 | 0 | 84 | 0
Cc1nn(C)c(C(=O)NNC(=O)Nc2cccc(C(F)(F)F)c2)c1Cl | 0 | 0 | 0 | 0 | -
O=C(CNC(=O)c1ccccc1)OCc1cccc(Br)c1 | 0 | 0 | 0 | 0 | 0
O=[N+]([O-])c1ccc(O)c2cccnc12 | 0 | 0 | 0 | 0 | -
COc1ccc(C(=O)c2cc([N+](=O)[O-])ccc2N2CCN(C)CC2)cc1 | 0 | + | 0 | 0 | -
COC(=O)c1ccc(COC(=O)c2ccc(CO)cc2)o1 | 0 | 0 | 0 | 65 | 0
O=C(c1cnn2c(C(F)(F)F)cc(-c3cccs3)nc12)N1CCN(C(c2ccccc2)c2ccccc2)CC1 | 0 | 0 | 0 | 97 | 0
SMILES | WT yeast gro inh | Autophagy HCS | Insulin prom up | Lmaj promast | Insulin prom inh
O=Cc1ccccc1OCCOc1ccccc1C=O | 0 | + | - | 71.8 | 0
N#C/C(=C/Nc1ccccc1C(=O)O)C(N)=O | - | - | 0 | - | -
O=C(NNC(=S)Nc1ccc(Cl)cc1Cl)C1CC1 | 0 | 0 | 0 | 0 | 0
Nc1nc(Nc2cccc(F)c2)nc2ccccc12 | 0 | 0 | 0 | 89 | -
COc1ccc(CCNC(=O)c2cc(C(=O)c3cc(C)ccc3O)cn(CCc3ccc(OC)cc3)c2=O)cc1 | 0 | 0 | - | 95.6 | 0
Cc1cccc(NC(=O)c2ccc(S(=O)(=O)N3CCOCC3)cc2)n1 | 0 | 0 | 0 | 0 | -
COc1cnc(-c2ccccn2)nc1Sc1ccc(Cl)cc1 | 0 | 0 | 0 | 100.2 | -
Cc1onc(-c2ccccc2)c1C(=O)OCC(=O)NCc1ccc(F)cc1 | 0 | 0 | 0 | 0 | -
Clc1ccc(-n2ncc3c(NCCN4CCOCC4)ncnc32)cc1 | 0 | 0 | 0 | 86.3 | 0
O=C(N/N=C/c1ccco1)c1ccccc1OCc1ccccc1Cl | 0 | 0 | 0 | 69.1 | 0
O=C(c1ccc(COc2ccc3c(c2)CCC3)o1)N1CCN(c2ccccc2)CC1 | - | 0 | - | 0 | 0
Cn1c(N2CCOCC2)c(/C=N/OC(=O)c2ccc(F)cc2)c2ccccc21 | 0 | 0 | 0 | 100 | -
CCOc1cc(CNc2ccc(N3CCOCC3)cc2)cc(Br)c1OCC | 0 | 0 | 0 | 0 | 0
COc1ccc(O)c(CNc2ccccc2F)c1 | 0 | 0 | 0 | 0 | 0
CN1C(=O)/C(=C2\SC(N3CCCCCC3)=NC2=O)c2ccccc21 | 0 | 0 | 0 | 0 | 0
COc1ccc(C(CC(=O)NCc2ccccc2)Sc2n[nH]c(-c3ccc(Cl)cc3)n2)cc1 (stereo not drawn) | 0 | 0 | 0 | 52 | 0
CCc1ccccc1NC(=O)COc1cccc2ccc(C)nc12 | 0 | 0 | 0 | 0 | 0
CCOC(=O)Cc1csc(NC(=O)CSc2nnc(-c3ccncc3)o2)n1 | 0 | 0 | 0 | 51 | -
Fc1cccc(NC(=S)NCCCN2CCOCC2)c1 | 0 | 0 | 0 | 72.3 | 0
O=Cc1ccc(-c2ccc([N+](=O)[O-])cc2Cl)o1 | 0 | 0 | 0 | 60.5 | -
CCOC(=O)c1ccc(NC(=O)C2CCN(S(=O)(=O)CC)CC2)cc1 | 0 | 0 | - | 0 | 0
CC1(C)CC(=O)C(C(=O)c2ccccc2)C(=O)C1 | 0 | 0 | 0 | 0 | -
CC(C)OC(=O)c1cccnc1N1CCN(c2cccc(Cl)c2)CC1 | 73.5 | 0 | 0 | 0 | -
CCOC(=O)c1cc2sccc2n1CC(=O)C(C)(C)C | 0 | 0 | 0 | 0 | 0
COc1ccc(CC(=O)NCCN2CCCC2)cc1 | 0 | 0 | 0 | 0 | 0
SMILES | WT yeast gro inh | Autophagy HCS | Insulin prom up | Lmaj promast | Insulin prom inh
CC(=O)N1CCN(c2nc(-c3cccs3)nc3ccccc23)CC1 | 0 | 0 | 0 | 77 | -
OCC1(CCCc2ccccc2)CCN(Cc2cc(F)ccc2F)CC1 | 0 | 0 | 0 | 83 | -
CCCSC1=C(C#N)C(c2ccc(Cl)cc2Cl)CC(=O)N1 (stereo not drawn) | 0 | 0 | 0 | 0 | 0
NC(=O)c1ccc(NC(=O)COC(=O)CC(NC(=O)c2ccccc2Cl)c2ccccc2)cc1 (stereo not drawn) | 0 | 0 | 0 | 0 | 0
CC(=O)c1cccc(NC(=O)N2CCC(NC(=O)C34CC5CC(CC(C5)C3)C4)CC2)c1 | 0 | 0 | 0 | 55 | 0
Cc1nc(C(=O)N2CCc3c([nH]c4ccccc34)C2c2ccccn2)cs1 (stereo not drawn) | 0 | 0 | 0 | 0 | 0
CC1=C(C(=O)OCc2ccccc2)C(/C=C/c2ccccc2)NC(=S)N1 (stereo not drawn) | 69 | 0 | 0 | 0 | -
CCCOP(=O)(c1ccc(N(C)C)cc1)C(Nc1ccccc1)c1ccc(N(C)C)cc1 (stereo not drawn) | 0 | 0 | 0 | 0 | 0
Cc1ccc(CNC(=O)CCC2CCCN(C(=O)c3ccc4c(c3)OCO4)C2)o1 (stereo not drawn) | 0 | 0 | 0 | 0 | -

Screens (PubChem)
